# Results taken from PubChem BioAssay (NCI).
# This is part of a sample that, as a whole, favours compounds with a hit. Of some 79,000 tested, about 15% had one in any assay. Activity calls are given as the source filed them. No stated cut-off is given here; in the data, active means growth inhibition above about 70%; inactive means the rest.
# Test: NCI Yeast Anticancer Drug Screen. Data for the rad50 strain (AID 155);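 further: 0% = growth of vehicle-only cultures of the same strain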
# Conditions: S. cerevisiae rad50 strain growth inhibition; at 50.0 µM; hits give high values
# Method in brief: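 Genetically altered yeast (DNA repair pathway); compound treatment; growth inhibition vs vehicle ctrl.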
row,Structure (SMILES),growth inhibition
1,C/C=C1\CN2CCC1CC2C(O)c1ccnc2ccc(O)cc12 (stereo not given),-3.6% (inactive)
2,CCOC(=O)c1ccc2nc(-c3ccc(S(=O)(=O)F)cc3)cc(Cl)c2c1,12% (inactive)
3,CC(Cc1ccccc1)N(C)CC1C(=O)C2CCC1C2 (stereo not given),10.5% (inactive)
4,Brc1ccc(C[N+]23CCN(CC2)CC3)cc1,-14.2% (inactive)
5,CSC(=S)NNC(=O)c1cccc(S(=O)(=O)F)c1,-2.95% (inactive)
6,O=c1[nH]c(=O)c2[nH]c(N=Nc3ccc(N(CCCl)CCCl)cc3)nc2[nH]1,20.9% (inactive)
7,COc1ccccc1NC1=NCCS1,20.9% (inactive)
8,CCCCCC(C)C1C(=O)NC(=O)NC1=O (stereo not given),6.4% (inactive)
9,O=C(/C=C/c1ccccc1)NCCc1cnc[nH]1,0.65% (inactive)
10,O=c1c2ccccc2[nH]c(=S)n1-c1cccc(Cl)c1,44.2% (inactive)
11,O=[As]c1ccc2c(c1)NC(O)=CO2 (stereo not given),21.9% (inactive)
12,Clc1cccc(NC2=NCCS2)c1,-7.35% (inactive)
13,O=c1c2ccc(Cl)cc2[nH]c(=S)n1-c1ccc(Cl)cc1,10.1% (inactive)
14,O=C(CBr)OCCCS(=O)(=O)O,-24.9% (inactive)
15,CCCOP(=O)(CCl)OCCC,-7.8% (inactive)
16,Cc1ccc(-n2c(=S)[nH]c3ccccc3c2=O)cc1,-8.7% (inactive)
17,Cc1cccc(-c2cc(Cl)c3cc(S(=O)(=O)F)ccc3n2)c1,-1.1% (inactive)
18,COc1ccc(S(=O)(=O)F)cc1NC(=O)c1ccc2ccccc2c1O,6.4% (inactive)
19,NC(=O)NNc1ccc([N+](=O)[O-])cc1[N+](=O)[O-],12.1% (inactive)
20,CN1C2c3ccccc3C3C4c5ccccc5C(C31)C(C2[N+](=O)[O-])N4C (stereo not given),-12.8% (inactive)

row,Structure (SMILES),growth inhibition
1,CCCCCCNC1C=CCC1 (stereo not given),-5.75% (inactive)
2,COc1ccc(-n2c(=S)[nH]c3ccccc3c2=O)cc1,-10.5% (inactive)
3,CCCCCCCBr,-21.5% (inactive)
4,C(=C\c1cccs1)/CN1CCC2CCC(C2)C1 (stereo not given),-3.25% (inactive)
5,Nc1ccc([As](=O)(O)O)cc1C(=O)O,-16.3% (inactive)
6,O=[N+]([O-])c1ccc(C[N+]23CCN(CC2)CC3)cc1,5.9% (inactive)
7,Cc1ccc(-n2c(=S)[nH]c3ccccc3c2=O)cc1F,-23.9% (inactive)
8,NC(=NC1CCCCCCCCCCC1)N[N+](=O)[O-],36.1% (inactive)
9,COc1cccc(N=C(N)N[N+](=O)[O-])c1,-13.2% (inactive)
10,CC1C2C=CC1C(c1c3ccc(=O)cc-3oc3cc(O)ccc13)C2C(=O)O (stereo not given),-4.85% (inactive)
11,CC1NCCc2cc(O)c(O)cc21 (stereo not given),4.35% (inactive)
12,c1ccc2c(c1)O[As](O[As]1Oc3ccccc3O1)O2,-4.2% (inactive)
13,CC(=O)c1ccccc1N=Nc1ccc(N(CCCl)CCCl)cc1C,13.5% (inactive)
14,Clc1cccc2ccccc12,7.8% (inactive)
15,O=C(CBr)OCS(=O)(=O)O,-15.2% (inactive)
16,NC(Cc1ccccc1)c1nn[nH]n1 (stereo not given),-10.2% (inactive)
17,CN1CCN(c2ccc(Cl)cc2)CC1,-5.85% (inactive)
18,Cc1ccc(-c2cc(Cl)c3cc(S(=O)(=O)F)ccc3n2)cc1,-4% (inactive)
19,O=C(CCN1CC=C(c2ccccc2)CC1)NCc1ccccc1,5% (inactive)
20,CNCCc1ccc(O)c(O)c1,-1.6% (inactive)
